Source: PubChem BioAssay AID1159580 (chemical genetic matrix, 2015)
Several values for one entry are separate records, joined by “and”; a condition that tells them apart may be missing. Identical values can stand only once. In all, about 5,500 compounds went through this assay and about 2,000 (36%) were called active. Not shown: some 18% with an inconclusive outcome. No stated cut-off is given here; in the data, active means normalized growth mostly below about 0.91 (no sharp cut-off); inconclusive means no clear call, values can overlap the other calls; inactive means mostly above about 0.92. Some of the results follow.

Experiment: chemical genetic growth profiling, strain panel (AID 1159580);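 further: tested at 20 µM; growth read once vehicle control cultures reached saturation at 30 °C; 1 = growth at the plate median or of vehicle wells; lower values mean less growth of the strain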
Conditions: S. cerevisiae deletion strains, growth OD

Measured: normalized growth

O=c1[nH]cnc2nc[nH]c12
inactive: locus YAL021C, strain ccr4, hits give low values 1.04 | locus YAL026C, strain drs2, hits give low values 1.02 | locus YAL030W, strain snc1, hits give low values 1.03 | locus YBL061C, strain skt5, hits give low values 1.02 | locus YBR009C, strain hhf1, hits give low values 1.01 | locus YBR021W, strain FUR4, hits give low values 0.972 | locus YBR023C, strain chs3, hits give low values 1.01 | locus YBR171W, strain sec66, hits give low values 1.04 | locus YBR229C, strain ROT2, hits give low values 0.992 | locus YBR231C, strain swc5, hits give low values 1.02 | locus YBR279W, strain paf1, hits give low values 1.01 | locus YCL011C, strain gbp2, hits give low values 1.03 | locus YCL016C, strain dcc1, hits give low values 1.01 | locus YCL029C, strain bik1, hits give low values 0.977 | locus YCL061C, strain MRC1, hits give low values 1.01 | locus YCL069W, strain vba3, hits give low values 1.01 | locus YCR088W, strain abp1, hits give low values 1.02 | locus YDL005C, strain med2, hits give low values 1.02 | locus YDL035C, strain GPR1, hits give low values 1.01 | locus YDL040C, strain nat1, hits give low values 1 | locus YDL074C, strain BRE1, hits give low values 0.986 | locus YDL101C, strain DUN1, hits give low values 0.999 | locus YDL134C, strain PPH21, hits give low values 1 | locus YDL185W, strain tfp1, hits give low values 0.979 | locus YDL192W, strain arf1, hits give low values 0.994 | locus YDR001C, strain nth1, hits give low values 1.01 | locus YDR069C, strain doa4, hits give low values 1.04 | locus YDR101C, strain arx1, hits give low values 0.973 | locus YDR137W, strain rgp1, hits give low values 1.07 | locus YDR150W, strain NUM1, hits give low values 1 | locus YDR159W, strain sac3, hits give low values 1.03 | locus YDR162C, strain NBP2, hits give low values 1.04 | locus YDR195W, strain ref2 1.01 | locus YDR297W, strain sur2, hits give low values 1.04 | locus YDR318W, strain mcm21, hits give low values 0.984 | locus YDR334W, strain swr1, hits give low values 1.03 | locus YDR335W, strain msn5, hits give low values 1.02 | locus YDR388W, hits give low values 0.983 | locus YDR392W, strain spt3, hits give low values 1.01 | locus YDR502C, strain sam2, hits give low values 1 | locus YEL003W, strain gim4, hits give low values 1.01 | locus YEL037C, strain rad23, hits give low values 1.01 | locus YEL061C, strain CIN8 (second series), hits give low values 1.02 | locus YEL061C, strain CIN8, hits give low values 1 | locus YER015W, strain faa2, hits give low values 1.01 | locus YER016W, strain bim1, hits give low values 1.02 | locus YER110C, hits give low values 0.969 | locus YER111C, strain swi4, hits give low values 1.02 | locus YER155C, strain BEM2 (second series), hits give low values 1.02 | locus YER155C, strain BEM2, hits give low values 0.992 | locus YER167W, strain BCK2, hits give low values 0.982 | locus YFR010W, strain ubp6, hits give low values 1.03 | locus YGL078C, strain dbp3, hits give low values 0.986 | locus YGL086W, strain mad1, hits give low values 0.955 | locus YGL167C, strain pmr1, hits give low values 1.02 | locus YGL173C, strain kem1, hits give low values 1.03 | locus YGL227W, strain vid30, hits give low values 1.01 | locus YGL240W, strain doc1, hits give low values 1.01 | locus YGL248W, strain PDE1, hits give low values 1.01 | locus YGL253W, strain hxk2, hits give low values 1.02 | locus YGR135W, strain pre9, hits give low values 1.01 | locus YGR252W, strain gcn5, hits give low values 1.09 | locus YHR013C, strain ard1, hits give low values 1.05 | locus YHR027C, strain rpn1, hits give low values 1.01 | locus YHR030C, strain SLT2, hits give low values 0.989 and 1.05 | locus YHR079C, strain IRE1 (second series), hits give low values 0.975 | locus YHR079C, strain IRE1, hits give low values 1.02 | locus YHR094C, strain hxt1, hits give low values 0.974 | locus YHR129C, strain ARP1, hits give low values 0.996 | locus YHR142W, strain chs7, hits give low values 1.02 | locus YHR200W, strain rpn10, hits give low values 0.998 | locus YIL066C, strain RNR3, hits give low values 0.998 | locus YIL073C, strain SPO22, hits give low values 0.963 | locus YIL125W, strain kgd1, hits give low values 0.972 | locus YIR030C, strain dcg1, hits give low values 0.989 | locus YJL092W, strain hpr5, hits give low values 1.02 | locus YJL095W, strain BCK1 (second series), hits give low values 1.01 | locus YJL095W, strain BCK1, hits give low values 1.02 and 1.01 | locus YJL115W, strain asf1, hits give low values 1.02 | locus YJL129C, strain trk1, hits give low values 1.03 | locus YJL134W, strain LCB3, hits give low values 0.994 | locus YJL154C, strain vps35, hits give low values 1.02 | locus YJL164C, strain tpk1, hits give low values 1.01 | locus YJL166W, strain qcr8, hits give low values 1.01 | locus YJL168C, strain set2, hits give low values 0.977 | locus YJL187C, strain SWE1 (second series), hits give low values 1.01 | locus YJL187C, strain SWE1, hits give low values 1.02 | locus YJR043C, strain POL32, hits give low values 1.03
